Source: PubChem
HT1080-NT tox = kills 2HG-producing HT-1080-NT fibrosarcoma cells; HT-1080-NT fibrosarcoma viability, CellTiter-Glo ATP luminescence, 48 h; AID 686970; Potency, µM (titrated, usually from 46.1 µM), for inactives: top-dose activity, negative = less viability, hits mostly cytotoxic; 360,000 compounds, 1.6% hits;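 note: NT is the 2HG producing partner of a matched IDH1 knockdown line; 0% = DMSO-treated cells and -100% = media-only wells without cells; nearly all actives have a fitted effect of over 55% in size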
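Viability of the 2HG-overproducing fibrosarcoma line after 48 hours of compound exposure at 37 degrees C was determined by luminescence with CellTiter-Glo, and concentration-effect curves were then fitted and categorized.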
HT1080 IDH1KD tx = kills HT-1080 cells with IDH1 knockdown. HT-1080 IDH1 knockdown viability, ATP luminescence, 48 h. AID 686971. Potency, µM (doses to about 46.1 µM), for inactives: top-dose activity, negative = toxicity, actives largely listed as cytotoxic. 360,000 compounds, 2% hits;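 note: 0% = DMSO wells and -100% = cell-free medium wells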
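Viability of IDH1-knockdown HT-1080 fibrosarcoma cells was assessed by CellTiter-Glo after 48 h at 37 °C with titrated compound; concentration-effect curves were classified by fit quality and response size.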
TDP1 cell CPT = growth inhibition of DT40 Tdp1-/-;hTDP1 cells with camptothecin (screen for TDP1 inhibitors) | chicken DT40 Tdp1-/-;hTDP1 cells + 20 nM CPT, ATP luminescence, 48 h | Potency, µM (titrated, usually from 46.2 µM), inactives show top-dose activity change, negative = growth inhibition, hits mostly inhibitors | 420,000 compounds, 12% hits | AID 686979; note: % is set by controls: 0 for no effect and ±100 for the full control effect; nearly all actives have a fitted effect of over 55% in size
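Chicken DT40 Tdp1-/- cells stably complemented with human TDP1 were seeded at 400 cells/well in medium containing 20 nM camptothecin, exposed to pin-transferred compounds, and grown at 37 °C for at least 48 hr. Viability was read as ATP luminescence.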
HepG2 viability = counter-screen for TGF-b inhibitors: cytotoxicity in HepG2 cells; HepG2 CAGA-GFP viability, ATP luminescence, 18 h; Potency, µM (titrated, usually from 46.1 µM), without a hit: at the top dose activity change, negative = cytotoxicity, most hits filed as cytotoxic; 410,000 compounds, 0.76% hits; AID 588856
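HepG2 CAGA-GFP cells (1000/well, DMEM with 1% FBS) received compound, then TGF-beta at 500 pg/mL final, and were incubated 18 hours at 37 degrees C. Viability was read by CellTiter-Glo luminescence. Media-only wells were set as complete cell-killing and DMSO as no toxicity.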
TGFb SMAD3 inh = blocks TGF-b signaling. HepG2 CAGA-GFP TGF-b/SMAD3 reporter, GFP fluorescence, 18 h; TGF-beta stimulated, 500 pg/mL final. Potency, µM (doses to about 46.1 µM), for the others: top-dose activity, negative = inhibition, hits mostly inhibitors. 410,000 compounds, 1.2% hits; note: % is set by controls: 0 for no effect and ±100 for the full control effect; nearly all actives have a fitted effect of over 65% in size
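GFP signal (ex488/em500-530) from TGF-beta-stimulated HEPG2 CAGA-GFP cells, 500 pg/mL final, 18 h at 37 degrees C in DMEM plus 1% FBS, normalized to unstimulated and DMSO-stimulated controls.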
DT40 TDP1 no CPT = qHTS for Inhibitors of human tyrosyl-DNA phosphodiesterase 1 (TDP1): qHTS in cells in absence of CPT | DT40 Tdp1-/- hTDP1 cells, no CPT, ATP luminescence, 48 h | Potency, µM (top dose mostly 46.2 µM), without a hit: at the top dose activity change, negative = growth inhibition, hits mostly inhibitors | 420,000 compounds, 15% hits | AID 686978, 2013; note: % is set by controls: 0 for no effect and ±100 for the full control effect; nearly all actives have a fitted effect of over 55% in size
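Seeded 400 DT40-hTDP1 cells/well (vehicle DMSO, no 20 nM CPT); pinned compounds; ≥48 hr at 37 °C; CellTiter-Glo luminescence as viability measure.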
* hit, by the source's call; ? = inconclusive; . = no result shown; ! = a repeat was not active; [ ] = dose if it differs, or a comment. Shown are actives, neighbours in structure and some others; about 17% of the full set was active somewhere. Calls come from the whole dose curve; as a rule, active = well fitted curve in the direction sought with a large enough effect; inconclusive = small, poorly fitted or top-dose-only effect, or another doubt; inactive = no such curve, though single readings can be large; an effect the other way counts as inactive or inconclusive. Potency is the fitted concentration of half-maximal effect.

SMILES | HT1080-NT tox | HT1080 IDH1KD tx | TDP1 cell CPT | HepG2 viability | TGFb SMAD3 inh | DT40 TDP1 no CPT
CN(C)S(=O)(=O)c1ccc(Cl)c(C(=O)NNC(=O)c2ccc3c(c2)OCO3)c1 | 1% | 0% | -19% | -4% | -1% | ?
CC(=O)Oc1ccccc1Cn1c(C)c(C(=O)NCc2ccccc2C(F)(F)F)sc1=O | ? | -27% | ? | -30% | ? | ?
CCCC(C)Sc1nc2c([nH]1)c(=S)n(C)c(=O)n2C (stereo not drawn) | -6% | -10% | 4.6µM* | -32% | ? | 4.6µM*
COc1ccc(S(=O)(=O)N2CCCCCC2)cc1N(C)S(=O)(=O)c1ccccc1 | 7% | -1% | ? | -20% | -9% | 23µM*
Cc1ccc(C(=O)N2CCC(N3CCC(C(=O)N4CCOCC4)CC3)CC2)cc1 | 11% | 5% | -5% | -2% | 2% | -20%
O=C(O)COn1c(-c2ccccc2)nc2ccc(Cl)cc21 | -2% | 1% | 27% | -18% | -14% | -10%
C[C@H]1CN([C@@H](C)CO)C(=O)CCCn2nncc2CO[C@@H]1CN(C)Cc1ccc(-c2ccccc2)cc1 | -29% | ? | 9.2µM* | -44% | ? | 10µM*
CCc1nc(N2CCN(C(=O)CCCl)CC2)c2c3c(sc2n1)CCCC3 | -2% | -12% | ? | -21% | -6% | ?
CCOC(=O)c1cc(-c2ccc(OC)cc2)n(CCC(=O)Nc2ccccc2OC)c1C | . | . | 15µM* | -29% | 1% | 21µM*
O=c1onc(-c2ccccc2)c2ccccc12 | 5% | 5% | 4% | 10% | -9% | 13%
Oc1ccc(/C=N/Nc2ncc(Br)cn2)c(O)c1 | -22% | ? | 7.3µM* | 4% | -21% | 7.3µM*
Cc1ccc(S(=O)(=O)N2CC(O)C[C@H]2C(=O)OCC(=O)c2ccccc2)cc1 (stereo partly drawn) | 7% | 5% | 4% | 2% | 0% | 2%
CC(C)CC(=O)N(Cc1ccc(F)cc1)C1CCS(=O)(=O)C1 (stereo not drawn) | 14% | ? | 20% | 0% | -11% | -9%
COc1cc2nc(N3CCN(C)CC3)nc(NC3CC3)c2cc1OC | -9% | -12% | 11µM* | . | . | 10µM*
CCOC(=O)c1c(C)[nH]c(C)c1S(=O)(=O)N1CCC(C(=O)Nc2ccc(F)cc2F)CC1 | . | . | -3% | 2% | 1% | 1%
FC(F)Oc1ccc(-c2csc(NNC3=NCCCCC3)n2)cc1 | ? | ? | 4.6µM* | -20% | -22% | 15µM*
c1coc(-c2nc3cc4ccccc4cc3nc2-c2ccco2)c1 | . | . | . | -85% | ? | .
O=C(/C=C/c1ccc(Cl)cc1)NCCN1CCOCC1 | 0% | -3% | ? | 2% | -25% | 2%
CC(=O)NC(c1ccc2ccccc2c1)c1ccc2cccnc2c1O (stereo not drawn) | ? | ? | 3.3µM* | -11% | ? | 4.6µM*
COC(=O)c1ccc(CSc2nc3c(c(=O)[nH]2)CCC3)cc1 | 15% | 23% | ? | -3% | -3% | 21µM*
CCN(C(=O)CSc1cc(C)c2ccccc2n1)c1c(N)n(Cc2ccccc2)c(=O)[nH]c1=O | -1% | 1% | -1% | 13% | -6% | -5%
COc1ccccc1-c1cn(CC[C@H]2CC[C@@H](NS(=O)(=O)c3ccccc3C)[C@@H](CO)O2)nn1 | -2% | 1% | ? | . | . | ?
O=c1c(-c2ccco2)[n+]([O-])c2ccccc2n1OCc1ccccc1F | -1% | 2% | -26% | -19% | 20% | ?
Cc1ccc(Cn2c(N/N=C/c3ccncc3)nc3c2c(=O)n(C)c(=O)n3C)cc1 | -22% | 0% | ? | -10% | 21% | 18µM*
CN1CCN(C(=S)c2cn(CCOc3ccccc3F)c3ccccc23)CC1 | -20% | -26% | ? | -23% | 17% | 18µM*
SMILES | HT1080-NT tox | HT1080 IDH1KD tx | TDP1 cell CPT | HepG2 viability | TGFb SMAD3 inh | DT40 TDP1 no CPT
Cc1ccc2cc(C)c(N3CCN(c4ccccn4)CC3)nc2c1 | -1% | 1% | 18µM* | -39% | -19% | ?
COc1ccc(CNC(=O)c2oc3c(c2C)-c2nn(Cc4ccc(Cl)cc4)cc2CC3)cc1 | . | . | ? | -15% | -11% | 23µM*
Cc1sc2ccccc2[n+]1CC(=O)c1ccccc1 | 2% | -4% | ? | 0% | 2% | 18µM*
CN(C)C(=S)Nc1cccc(F)c1 | -4% | 3% | 5% | 10% | -14% | -15%
CCc1cc(=S)n2c([nH]c3ccccc32)c1C#N | ? | ? | 16µM* | -41% | 7.9µM* | 23µM*
Cn1c(NCc2ccccc2)nc2c1c(=O)n(Cc1ccc(Br)cc1)c(=O)n2C | ? | ? | ? | -53% | 0% | ?
O=C(Nc1ccccc1)N1CCC2(CC1)CCN(C(=O)c1ccco1)CC2 | . | . | -22% | . | . | ?
CCOc1ccccc1N1CCN(C(=O)c2c(Cl)cnn2C)CC1 | -2% | 10% | 0% | -5% | 0% | -16%
COc1ccc(OC)c(C(=O)NC(CC(N)=O)c2ccc(NCc3ccccn3)c([N+](=O)[O-])c2)c1 (stereo not drawn) | 1% | 0% | 4% | 15% | 3% | -1%
CCN1CCN(S(=O)(=O)c2cc(OC)ccc2OC)CC1 | 2% | -2% | 1% | -1% | 0% | 3%
Cc1cc(-c2ccnc(-n3ncc(C(=O)N4CCCCC4c4cccnc4)c3C3CC3)n2)c(C)s1 (stereo not drawn) | . | . | 8%[9.04 µM] | . | . | -3%
CCOC(=O)COc1ccc(C)cc1C(=O)c1ccn2nc(-c3ccc(Cl)cc3)cc2n1 | . | . | ? | 4% | -2% | ?
CCN(c1ccccc1)c1ccc2cc(S(=O)(=O)N3CCCC3)ccc2n1 | . | . | 26µM* | -17% | -23% | 21µM*
